miR-122 inh: raises miR-122 sensor activity in Huh7 cells; Huh7 psiCHECK-miR122 Renilla luciferase sensor, 48 h; activation, % at 12.5 µM; 340,000 tested, 0.14% active;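 active = mean activation of 30% or more, with every replicate also reaching 30%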;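 also: 0% = median of neutral control wells and 100% = median of positive control wells; higher luciferase signal means stronger suppression of miR-122 activity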
Starred values were filed as active, the others as inactive. The entries come from a sample that favours hits as a whole.

For Cc1ccc(-c2cnc3c(c2)C(=O)N([C@@H](C)CO)C[C@H](C)[C@@H](CN(C)C(=O)Cc2cccnc2)O3)cc1 the results were miR-122 inh -7.5.
C[C@H]1CN([C@@H](C)CO)C(=O)c2cc(C#CC3(O)CCCC3)cnc2O[C@H]1CN(C)S(=O)(=O)c1ccccc1 was read as miR-122 inh -3.6.
`C/C=C/c1cnc2c(c1)C(=O)N([C@@H](C)CO)C[C@H](C)[C@@H](CN(C)C(=O)c1cccnc1)O2` gave miR-122 inh -20.1.
For CC(C)NC(=O)N(C)C[C@H]1Oc2cc(-c3ccccc3)ccc2S(=O)(=O)N([C@@H](C)CO)C[C@H]1C the results were miR-122 inh 3.9.
CNC[C@H]1Oc2ncc(C#CCC3CCCC3)cc2C(=O)N([C@H](C)CO)C[C@H]1C was read as miR-122 inh 4.4.
CCCNC(=O)N1[C@H](CNC(=O)c2ccc(F)cc2)[C@H](c2ccccc2)[C@@H]1CO was read as miR-122 inh 41.7*.
For COCC(=O)Nc1ccc2c(c1)OC[C@@H](C)NC[C@@H](C)[C@@H](OC)CN(C)C2=O the results were miR-122 inh 0.1.
For C[C@@H]1CN([C@@H](C)CO)S(=O)(=O)c2ccc(C#C[C@@H](C)O)cc2O[C@H]1CN(C)Cc1cccnc1 the results were miR-122 inh 7.7.
Cc1ccc(-c2ccc3c(c2)O[C@H](CN(C)Cc2cccc(C(=O)O)c2)[C@@H](C)CN([C@H](C)CO)S3(=O)=O)cc1 was read as miR-122 inh -16.1.
For CN1c2ccc(-c3cccc(F)c3)cc2[C@H]2[C@H](CCN2C(=O)c2ccccc2F)[C@H]1CO the results were miR-122 inh -106.7.
Screening COc1cc(C(=O)Nc2ccc(S(=O)(=O)N3CCCCC3C)cc2)cc(OC)c1OC (stereo not drawn) returned miR-122 inh 46.3*.
`C[C@H]1CN([C@@H](C)CO)C(=O)c2cc(C#CC3(O)CCCC3)cnc2O[C@H]1CN(C)S(=O)(=O)c1cccc(F)c1` gave miR-122 inh -4.3.
`CO[C@H]1CN(C)C(=O)c2cc(NC(=O)C3CCOCC3)ccc2OC[C@H](C)N(C)C[C@@H]1C` gave miR-122 inh 0.9.
Screening COCC(=O)Nc1ccc2c(c1)C(=O)N(C)C[C@H](OC)[C@H](C)CN(C(=O)COC)[C@H](C)CO2 returned miR-122 inh -1.7.
For C[C@@H]1CN([C@H](C)CO)C(=O)c2cc(-c3ccc(C(=O)N(C)C)cc3)cnc2O[C@@H]1CN(C)Cc1ccc(C(=O)O)cc1 the results were miR-122 inh 5.9.
For C[C@@H]1CN([C@@H](C)CO)C(=O)c2cc(C#CC3(O)CCCC3)cnc2O[C@@H]1CN(C)C(=O)CN(C)C the results were miR-122 inh 5.4.
`O=C(Nc1ccc(OC(F)F)cc1)Nc1cccc(C(F)(F)F)c1` gave miR-122 inh 44.1*.
C/C=C/c1ccc2c(c1)O[C@@H](CN(C)C(=O)CC1CC1)[C@H](C)CN([C@@H](C)CO)S2(=O)=O was read as miR-122 inh 4.6.
For COc1cccc(-c2cnc3c(c2)C(=O)N([C@H](C)CO)C[C@H](C)[C@H](CN(C)S(=O)(=O)c2ccc(F)cc2)O3)c1 the results were miR-122 inh -16.2.
O=C(Cc1cccc2ccccc12)Nc1ccc(OC(F)F)c(Cl)c1 was read as miR-122 inh -94.0.
For COCC(=O)N(C)C[C@H]1Oc2ncc(/C=C/c3ccccc3)cc2C(=O)N([C@H](C)CO)C[C@@H]1C the results were miR-122 inh 3.7.
`CC(=O)N(C)C[C@H]1Oc2cc(C#C[C@H](C)O)ccc2S(=O)(=O)N([C@@H](C)CO)C[C@H]1C` gave miR-122 inh 5.3.
COc1ccccc1S(=O)(=O)Nc1cccc(S(=O)(=O)N2CCCC2)c1 was read as miR-122 inh -77.4.
CCCN(C)C[C@@H]1Oc2cc(C#CCN(C)C)ccc2S(=O)(=O)N([C@H](C)CO)C[C@@H]1C was read as miR-122 inh -5.3.
`C[C@@H]1CN([C@@H](C)CO)S(=O)(=O)c2ccc(-c3ccccc3)cc2O[C@H]1CN(C)Cc1ccccc1C(=O)O` gave miR-122 inh -5.0.
For CCC(=O)N(C)C[C@@H]1Oc2ncc(C#Cc3ccc(OC)cc3)cc2C(=O)N([C@H](C)CO)C[C@H]1C the results were miR-122 inh 3.2.
C[C@H]1CN([C@@H](C)CO)C(=O)c2cc(C#Cc3ccccc3F)cnc2O[C@H]1CN(C)C(=O)C1CCOCC1 was read as miR-122 inh 1.8.
`CC(C)C(=O)NC(c1cccc([N+](=O)[O-])c1)c1ccc2cccnc2c1O` (stereo not drawn) gave miR-122 inh 41.5*.
Screening O=S(=O)(Nc1ccccc1)c1ccc(Oc2ncc(C(F)(F)F)cc2Cl)cc1 returned miR-122 inh -94.2.
Screening O=S(=O)(Nc1ccncc1)c1ccc(Cl)cc1 returned miR-122 inh -119.3.
`C[C@H]1CN([C@@H](C)CO)S(=O)(=O)c2ccc(-c3ccncc3)cc2O[C@@H]1CN(C)Cc1cncnc1` gave miR-122 inh -8.8.
For N=c1c2c(-c3ccccc3)c(-c3ccccc3)n(Cc3ccccc3)c2ncn1CCO the results were miR-122 inh 39.6*.
Screening C[C@@H]1CN([C@H](C)CO)S(=O)(=O)c2ccc(C#Cc3ccncc3)cc2O[C@@H]1CN(C)C(=O)Nc1ccc2c(c1)OCO2 returned miR-122 inh 49.2*.
For C[C@H](O)C#Cc1cnc2c(c1)C(=O)N([C@H](C)CO)C[C@@H](C)[C@@H](CN(C)Cc1cncnc1)O2 the results were miR-122 inh 5.6.
`C[C@H](CO)N1C[C@H](C)[C@H](CN(C)CC2CCCCC2)Oc2ccc(NC(=O)Nc3ccc(C(F)(F)F)cc3)cc2C1=O` gave miR-122 inh 44.1*.
Screening COc1cccc(C#Cc2ccc3c(c2)O[C@@H](CN(C)C(C)=O)[C@@H](C)CN([C@@H](C)CO)S3(=O)=O)c1 returned miR-122 inh -4.4.
For C[C@@H]1CN([C@@H](C)CO)S(=O)(=O)c2ccc(-c3ccccc3)cc2O[C@H]1CN(C)Cc1cncnc1 the results were miR-122 inh -1.1.
For C/C=C/c1ccc2c(c1)O[C@H](CN(C)C(=O)c1cnccn1)[C@H](C)CN([C@H](C)CO)S2(=O)=O the results were miR-122 inh 32.9*.
For COc1ccc(C#Cc2ccc3c(c2)O[C@H](CN(C)C(=O)CN2CCOCC2)[C@H](C)CN([C@@H](C)CO)S3(=O)=O)cc1 the results were miR-122 inh 54.5*.
CCCC#Cc1cnc2c(c1)C(=O)N([C@@H](C)CO)C[C@@H](C)[C@H](CN(C)Cc1cccnc1)O2 was read as miR-122 inh 5.5.
`CCCC#Cc1ccc2c(c1)O[C@H](CN(C)C(=O)CC)[C@H](C)CN([C@H](C)CO)S2(=O)=O` gave miR-122 inh 1.0.
Screening Cc1ccccc1NC(=O)Nc1ccc2c(c1)C(=O)N(C)[C@H]1CC[C@@H](CC(=O)NCC3CC3)O[C@H]1CO2 returned miR-122 inh -217.8.
`COc1ccc2[nH]c(C(=O)O)c(NS(=O)(=O)c3ccc(Cl)s3)c2c1` gave miR-122 inh 39.8*.
CCC(=O)N(C)C[C@@H]1Oc2cc(-c3cccc(C#N)c3)ccc2S(=O)(=O)N([C@@H](C)CO)C[C@@H]1C was read as miR-122 inh 1.8.

Assay outcomes as filed in PubChem BioAssay.
